Screens: PubChem, several laboratories
Only some compounds are listed: those with a hit (about 32% of all), similar ones and a draw of the others.
PostGolgi ctrl: growth of the yeast control strain, post-Golgi counter-screen; efflux-deficient yeast background strain, growth absorbance A615, 16 h; inhibition, % at 10 µM; 98,000 tested, 5% active
CYP2C9 activ: increases human cytochrome P450 2C9 activity; activation factor at 5 µM; 96,000 tested, 1.4% active; recombinant CYP2C9, luciferin-H conversion, luminescence; active compounds read high; factor 1 = untreated enzyme, 0 = blocked; AID 1024;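 active means activation factor of 2 or more for CYP2C9 at a 5 µM dose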;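 further: 0 = sulfaphenazole-blocked wells and 1 = vehicle-only wells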
PostGolgi yeast: growth inhibition of a yeast mutant, post-Golgi transport screen; post-Golgi transport phenotypic cell assay; inhibition, % at 10 µM; 98,000 tested, 0.9% active;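 further: yeast cells grown in 1536-well plates; yeast grown about 18 h at 30C before absorbance read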
CYP2C19 act: activators of human cytochrome P450 2C19; P33261; recombinant CYP2C19, luciferin-H EGE luminescence; active compounds read high; 0 = fully inhibited enzyme, 1 = untreated enzyme; activation factor at 5 µM; 96,000 tested, under 10 active;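 active means activation factor of at least 2 at 5 µM in the primary screen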;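 further: 0 = wells with 2.5 mM tranylcypromine and 1 = vehicle-only wells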
Target sequence (P33261 whole entry, looked up): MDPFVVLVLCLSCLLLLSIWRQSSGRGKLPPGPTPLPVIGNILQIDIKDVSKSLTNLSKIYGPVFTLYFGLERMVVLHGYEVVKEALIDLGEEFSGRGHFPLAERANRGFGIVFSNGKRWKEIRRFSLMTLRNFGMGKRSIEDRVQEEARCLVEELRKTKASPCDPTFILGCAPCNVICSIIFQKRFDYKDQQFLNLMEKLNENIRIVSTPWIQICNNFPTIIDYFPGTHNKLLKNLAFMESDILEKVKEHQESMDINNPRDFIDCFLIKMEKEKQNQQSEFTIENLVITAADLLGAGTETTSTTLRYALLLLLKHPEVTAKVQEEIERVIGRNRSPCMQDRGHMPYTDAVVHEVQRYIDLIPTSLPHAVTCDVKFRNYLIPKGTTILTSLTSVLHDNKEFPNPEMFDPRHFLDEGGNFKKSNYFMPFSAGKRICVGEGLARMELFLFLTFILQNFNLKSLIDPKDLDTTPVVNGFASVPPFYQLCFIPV
CYP2C19 inh: inhibitors of human CYP2C19; inhibition, % at 5 µM; 96,000 tested, 21% active; AID 778; CYP2C19 Supersomes, luciferin-H EGE luminescence, 30 min; P33261;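 active means CYP2C19 inhibition above a set limit at 5 µM in the primary screen, cut at about 50% in these data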;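 further: plate controls were negative control wells for no effect and 2.5 mM tranylcypromine positive control for full effect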
CYP2C9 inhib: human CYP2C9 inhibition; CYP2C9 Supersomes, luciferin-H conversion, luminescence; inhibition, % at 5 µM; 96,000 tested, 20% active;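 active means blocking of liver enzyme CYP2C9 beyond about 50% at 5 µM, limit read from the data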
Active calls of the source: *; nt = no result given. Unless noted, no stated cut-off is given here; in the data, active means inhibition above about 30%; inactive means the rest.

SMILES	PostGolgi ctrl	CYP2C9 activ	PostGolgi yeast	CYP2C19 act	CYP2C19 inh	CYP2C9 inhib
O=C(COc1ncnc2sccc12)N1CCN(S(=O)(=O)c2ccc(Cl)cc2)CC1	-3	0.9	-2	1	1	12
Cc1ccc(Br)cc1S(=O)(=O)N1CCN(c2ccccc2)CC1	30	0.8	-4	0.4	64*	18
Cc1nc(C)n(CC(O)COc2ccc3cc(Br)ccc3c2)n1 (centres undefined)	10	1.1	0	0.6	36	-6
COc1ccc(NC(=O)N(CCC(C)C)C(C)c2ccccn2)c(OC)c1 (centres undefined)	13	0.7	-10	0.7	29	28
Cc1ccc(S(=O)(=O)N2CCC(C(=O)OCC(=O)N3CCc4ccccc43)CC2)cc1	3	1.1	-6	1	-3	-9
CCC1=NN(C(=O)Cc2ccc(OC)cc2)C(O)(C(F)(F)F)C1 (centres undefined)	-1	0.9	1	0.5	53*	10
CCc1nc(SCC(=O)N2c3ccccc3CC2C)c2c(C)c(C)sc2n1 (centres undefined)	33*	0	1	0.4	64*	99*
CC(C)CCNC(=O)C1CCN(S(=O)(=O)c2ccc3c(c2)CCC(=O)N3)CC1	5	0.4	6	0.8	16	59*
CC(OC(=O)c1cccc(NS(C)(=O)=O)c1)C(=O)Nc1ccc(N2CCOCC2)cc1 (centres undefined)	-4	1.1	-8	1	-3	-11
Cc1ccc(S(=O)(=O)NCCC(=O)N2CCN(Cc3ccccc3)CC2)cc1	3	0.9	-4	0.5	52*	5
Cc1nn(-c2ccc3nnc(Br)n3n2)c(C)c1Br	19	0.8	3	0.9	8	20
COc1ccc(C(=O)N(Cc2nc(-c3ccc(C)cc3)no2)C2CCCCC2)cc1OC	22	0.2	5	0.2	82*	81*
CCCCc1nnc(NC(=O)C(C)Sc2nc(N)cc(=O)[nH]2)s1 (centres undefined)	4	0.7	-4	0.9	6	28
O=C(CCS(=O)(=O)c1ccc(Br)s1)NC1CCCC1	6	1.2	3	1	1	-22
CSCC[C@H](NC(=O)CCn1nnc2ccccc2c1=O)C(=O)O	-2	1.2	6	1	-3	-16
Cc1ccc(S(=O)(=O)N2CCN(c3ccc4nnc(-c5ccccc5)n4n3)CC2)cc1	34*	0	-10	0.1	95*	99*
Cc1cccc(CS(=O)(=O)Cc2ccc(C(=O)NCCN3CCCCC3C)o2)c1 (centres undefined)	1	0.8	10	0.9	6	19
Clc1ccc(CSc2nnc(CNc3cccc(Cl)c3)o2)cc1	45*	0.7	16	0.5	53*	25
C/C(Cl)=C\CNC(C)c1ccccc1 (centres undefined)	9	0.9	0	0.5	55*	6
COC(=O)Cn1c(CN2CCC(Cc3ccccc3)CC2)nc2c1c(=O)n(C)c(=O)n2C	14	0.9	0	0.5	46	14
CCC(C)NC(=O)CS(=O)Cc1nc(-c2cccc(OC)c2)oc1C (centres undefined)	1	0.8	10	0.9	14	17
Clc1ccc(-c2nnc3sc(-c4ccc(Br)o4)nn23)c(Cl)c1	26	0.8	-8	0.4	58*	21
CC(C)(C)S(=O)(=O)c1cnc2c(-c3ccc(Cl)cc3)cnn2c1N	34*	1	4	1	-5	3
Cc1ccccc1CS(=O)(=O)c1cnc2ccccc2n1	-3	2.3*	-5	0.1	93*	-129
CC(=O)N1CCN(S(=O)(=O)c2cccc(C(=O)NC3CCCc4ccccc43)c2)CC1 (centres undefined)	11	0.7	19	0.9	8	28
SMILES	PostGolgi ctrl	CYP2C9 activ	PostGolgi yeast	CYP2C19 act	CYP2C19 inh	CYP2C9 inhib
Nc1ccc(Cl)cc1/C(=N/O)c1ccccc1	8	0.4	-7	0.2	78*	56*
COc1cccc(NC(=O)C2CCN(Cc3cnn(-c4ccccc4)c3-n3cccc3)CC2)c1	20	0.3	-1	0.8	18	67*
Cn1c(=O)cc(SCC(=O)N2CCN(Cc3ccc4c(c3)OCO4)CC2)c2ccccc21	23	0.5	-5	0.8	24	52*
COc1ccc(S(=O)(=O)N2CCC(C(=O)N3CCc4ccccc4C3)CC2)cc1	5	2.8*	17	0.5	47	-177
CCOc1ccc(CCN2C(=O)C3C4C=CC(C4)C3C2=O)cc1OCC (centres undefined)	5	0.9	2	0.5	53*	9
CCN(CC)S(=O)(=O)c1cc(C(=O)Nc2ccccc2C(=O)O)ccc1OC	25	0.1	-5	0.9	13	86*
O=C(CSc1nnc(-c2cccnc2)o1)OC1CCCCC1	2	1.2	11	1	-5	-19
CCOC(=O)C(C)Oc1ccc(=O)n(-c2ccccc2)n1 (centres undefined)	7	1	-6	0.7	33	2
c1ccc(Nc2cc(Nc3ccccc3)[nH]n2)cc1	-1	0.5	-2	0.3	74*	45
O=c1c(CN2CCN(Cc3ccccc3)CC2)coc2ccc(Cl)cc12	4	2.8*	-5	0.6	44	-182
CN(C)/C=C(\C=N\OCc1ccc(Cl)cc1Cl)C(=O)Nc1ccc(Cl)c(Cl)c1	2	1.1	4	1.1	-9	-11
CC(SC1CCCC1)C(=O)NC(C)(C#N)C(C)C (centres undefined)	31*	0.9	19	0.8	16	6
CNC(=O)CC(C(=O)O)c1ccc(OC(C)C)cc1 (centres undefined)	9	0.8	-4	1	4	16
COc1cccc(-c2nnc3sc(C4CCCCC4)nn23)c1	33*	0.2	10	0.2	84*	78*
CCOC(=O)c1c(NC(=O)CSc2nnc(CNc3ccc(F)cc3)o2)sc(C)c1C	38*	0.4	-8	0.9	12	63*
CCOc1ccc(-c2[nH]ncc2Oc2ccccc2OCC)c(O)c1	57*	0.1	91*	0.1	90*	88*
CC(Sc1nc(N(C)C)nc(N2CCOCC2)n1)C(=O)Nc1ccccc1 (centres undefined)	-6	0.1	-5	0.1	93*	92*
CCC(C)[C@H](NC(=O)NCc1cccc(OC)c1)C(=O)O (some centres undefined)	-1	1	-13	1	3	3
CCCCC(=O)Nc1ccc(C(=O)Nc2ccc3c(c2)OCO3)cc1	2	0.6	-5	0.7	28	41
Cc1sc2ncnc(SCC(=O)NCC(C)C)c2c1C	5	0.4	-1	0.7	26	61*
CCOc1ccc(-n2c(SCC(=O)Nc3ccc4c(c3)OCO4)nc3c(c2=O)SCC3)cc1	nt	0.4	nt	0.7	33	59*
CCOc1ccccc1N1CCN(S(=O)(=O)c2cccs2)CC1	15	0.1	-3	0.1	93*	91*
CC(=O)NC1(c2ccccc2)CCN(c2nc(C)cc(C)n2)CC1	0	0	-9	0.1	93*	97*
COc1ccc(C(=O)CSc2ncn[nH]2)cc1OC	24	1.1	1	0.7	29	-15
O=c1c(-c2nnc(SCc3ccc(Cl)cc3)o2)cccn1Cc1ccccc1	61*	0.6	11	0.1	91*	45
